Measured values reported in PubChem BioAssay (NCI).
This is part of a sample that, as a whole, favours compounds with a hit. Of some 83,000 tested, about 20% had one in any assay.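 Activity criterion: percent growth below 10, measured after cells in 96-well plates were exposed to a single compound concentration for 48 hours.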 Values without a mark were called inactive. Active and inactive are the calls of the source.

The compounds below were run on TK-10 renal (assay: NCI-60 one-dose screen, 48 h (100 = growth as untreated, 0 = no growth, -100 = all killed)). Details: 10 µM unless noted.

Point of comparison: `CS(=O)(=O)Nc1cc(-c2ccc3ncc(C#N)c(N[C@H](CO)c4ccccc4)c3c2)cnc1Cl`, growth 34.8%. Against it:
- NS(=O)(=O)c1ccc(Nc2nc(N/N=C/c3c[nH]c4ccccc34)nc(Nc3ccccc3)n2)cc1 — higher, 94.7%
- CCc1cccc2c3c(sc12)C(c1ccc(OC)cc1)C(C#N)=C(/N=C/c1ccc(Cl)cc1)O3 (configuration not stated) — higher, 80.7%
- Cn1ccnc1C(=O)/C=C/c1ccc(CNC(=O)c2ccc(F)cc2)cc1 — higher, 75%
- N#Cc1cccc(NC(=O)c2cc(-c3ccc(F)cc3F)ccc2O)c1 — lower, 19.3%
- O=S(=O)(NCCCNc1nccc(-c2[nH]c(-c3ccccc3)nc2-c2ccc(Cl)c(O)c2)n1)c1cccc2ccccc12 — higher, 49.7%
- CC1(C)[C@@H](O)CC[C@]2(C)[C@H]3CC[C@@H]4[C@H]5[C@H](C(=O)/C=C\c6ccncc6)CC[C@]5(O)CC[C@@]4(C)[C@]3(C)CC[C@@H]12 — higher, 100%
- O=C(CSc1nc2ccccc2c(=O)n1-c1ccccc1)Nc1ccc(-c2nc3ccc([N+](=O)[O-])cc3[nH]2)cc1 — higher, 127%
- Oc1cccc2ccc(-c3nnc(SCc4ccc(O)c5ncccc45)n3-c3ccccc3)nc12 — lower, 14.2%
- C=CCn1c(SCC(=O)Nc2ccc(C(=O)/C=C/c3ccc(C)cc3)cc2)nnc1-c1c[nH]c2ccccc12 — higher, 114%
- CCN(CC)c1ccc(NC2=C(Cl)C(=O)c3nc(C)ccc3C2=O)cc1 — higher, 164%

With `C[C@@H](Nc1c(C#N)cnc2ccc(-c3cnc(Cl)c(NS(C)(=O)=O)c3)cc12)c1ccccc1` the growth was -17.9% (active).
